Measured values taken from PubChem BioAssay (NCI).
This is part of a sample that, as a whole, favours compounds with a hit. Of some 83,000 tested, about 20% had one in any assay.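 How to read the values: 0–100, growth inhibition (40 = 60% inhibited); 0, no net growth; -100 to 0, cell death (-40 = 40% of starting cells died; -100 = all dead).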 Calls of active or inactive are those of the source. How the source made its calls: active means growth percent below 10; inactive means the rest.

These molecules were tested on MDA-MB-468 breast (assay: NCI-60 one-dose screen, 48 h (100 = growth as untreated, 0 = no growth, -100 = all killed)). Details: 10 µM unless noted.
For `NC(=O)C1=C[C@H]2[C@H]3C=C[C@@]2(O)C(=O)O[C@@H]3O1`, the growth was -5.42% (active). In the case of `C#C[C@@]1(O)[C@@H](CO)O[C@@H](n2cc(-c3ccco3)c3c(N)ncnc32)[C@@H]1O`, the growth is reported as 49.5% (inactive). In the case of `COc1ccccc1S(=O)Nc1ccccc1` (stereo not drawn), the growth is reported as 97.2% (inactive).
